Several values for one entry are separate records, joined by “and”; a condition that tells them apart may be missing. Equal values may be shown once. Compounds without any hit were thinned out: in the full panel of roughly 83,000, 20% have a hit.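 Results are percent growth after 48 hours of single-concentration exposure. 100 means growth as in untreated cells, lower positive values show inhibition; negative values down to -100 show cell death.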 Values without a mark were called inactive. Activity calls are given as the source filed them. Rule for the calls: active = growth percent below 10; inactive = the rest.

In this test the test system is MDA-MB-468 breast. In words: NCI-60 one-dose screen, 48 h (100 = growth as untreated, 0 = no growth, -100 = all killed). The note with it: 10 µM unless noted.
For `COc1ccc(C2=CC(c3cc(OC)c(OC)c(OC)c3)n3ncnc3N2)cc1` (stereo not given), the growth was 32.2%.

For `O=C(/C=C/C12c3ccccc3C(c3ccccc31)C1C(=O)N(c3ccc(Cl)cc3)C(=O)C12)c1ccccn1` (stereo not given), the growth was -9.41% (active). On to `Cc1cc(O[C@@H]2O[C@@H](C)[C@H](O)[C@@H](O)[C@H]2O)c2c3c(c(O[C@@H]4O[C@@H](C)[C@H](O)[C@@H](O)[C@H]4O)cc2c1)C(=O)c1c(O)cccc1C3=O`, for which the growth is 67.5%. Turning to `O=[N+]([O-])c1ccc(S(=O)(=O)OCCCCOS(=O)(=O)c2ccc([N+](=O)[O-])cc2)cc1`, the growth was 92.2%. As for `COc1ccc2c(c1)oc1c(C)c3c(c(C)c12)C(=O)N(N)C3=O`, the growth was 59.7%. `O=C(CCCCCCc1nc2ccc(Br)cc2[nH]1)NO`: the growth was -1.04% (active). For the compound `Cc1cc([N+](=O)[O-])ccc1NC(=O)c1ccc2c(c1)nc(-c1ccccc1)n2C1CCCCC1`, the growth was 100%.

On to `CC1=C(C)C(=O)C(Nc2cccc(C(=O)OC(C)(C)C)c2)=C(Cl)C1=O`, for which the growth is -23.6% (active). Regarding `CCOC(=O)c1ccc2nc(-c3c(C)nn(-c4ccccc4)c3N3CCOCC3)[nH]c2c1`, the growth is 105%. As for `O=C1Nc2ccccc2/C1=C/C(=O)c1ccc(N2CCCCC2)cc1`, the growth was 80%.

As for `COc1ccc(C2NCCc3c2[nH]c2ccccc32)cc1CN1CCN(c2ccc(F)cc2)CC1` (stereo not given), the growth is 49%. On to `CC(C)Sc1nc(-c2ccccc2)c(C#N)c(N2CCOCC2)n1`, for which the growth was 80.9%.

In the case of `CNC(=O)c1cc(Oc2ccc3nc(NC(=O)c4ccc(N5CCOCC5)c(C(F)(F)F)c4)sc3c2)ccn1`, the growth was 80.5%. `COc1cccc(COC(=O)Nc2ccccc2)c1OC`: the growth was 93.3%. In the case of `CCOc1ccc2cc(-c3nn(CC4CCNCC4)c4ncnc(N)c34)ccc2c1`, the growth was 93.3% and 40.5%. As for `O=[N+]([O-])c1ccc(Br)o1`, the growth was 105%. In the case of `COc1ccc(C(=S)N2CCN(c3cccc(Cl)c3)CC2)cc1`, the growth is 88.4%. In the case of `CO[C@H]1CC(O[C@@H]2/C(C)=C/C[C@@H]3C[C@@H](C[C@]4(CC[C@H](C)[C@@H](C5CCCCC5)O4)O3)OC(=O)[C@@H]3C=C(C)/C(=N/O)[C@H]4OC/C(=C\C=C\[C@@H]2C)[C@]43O)O[C@@H](C)C1O` (stereo not given in full), the growth was -87% (active). The value for `CCN(CC)CCOc1ccc(/C(=C(\C)c2ccc(OC)c(F)c2)c2ccc(Cl)cc2)cc1` was 81.6%.

Take `C=C(CNCCc1ccc(O)cc1)[C@@H]1CC[C@]2(CO)CC[C@]3(C)[C@H](CC[C@@H]4[C@@]5(C)CCC(NCCO)C(C)(C)[C@@H]5CC[C@]43C)[C@@H]12` (stereo not given in full): the growth was -84.3% (active). Next, `O=C1Nc2cc(OC(F)(F)F)ccc2Oc2ccc(-c3ccnc(N4CC[C@H](O)C4)c3)cc21`: -28.9% (active); `CN1C(=O)N(C)C2C1NN=c1s/c(=C\c3ccc(Br)cc3)c(=O)n12` (stereo not given): 10.8%.

With `Cc1cc(CSc2ccccc2C(=O)N2CC=C(c3ccccc3)CC2)on1`, the growth is 94.2%. As for `COc1ccc(C(=O)Nc2ncc(Cc3ccc(F)cc3)s2)cc1`, the growth was 22.4%.

Take `COc1cc(-c2n/c(=C\c3c(O)[nH]c4ccc(Cl)cc34)cc3c2=Nc2ccccc2-3)cc(OC)c1OC`: the growth is 30.5%. Consider `Cc1cc(Nc2nc(N3CCNCC3)nc3ccccc23)n[nH]1`, for which the growth was 76.6%. For the compound `CN(C)CCCN(CCC1CCCCC1)CCC1CCCCC1`, the growth was -35.4% (active). In the case of `Cc1cccc(Cc2cnc(NC(=O)/C=C/c3ccco3)s2)c1`, the growth is 31.2%.

As to `O=C(N/N=C\c1ccc(F)cc1)c1ccc2nc(-c3ccc(Br)cc3)[nH]c2c1`, the growth was 34.7%. As to `CCc1nn2c(-c3ccc(Cl)cc3C)c(-c3cc(OC)c(OC)c(OC)c3)nc2s1`, the growth was 68.2%. Next, `CC(C)=CCC[C@](C)(O)[C@H]1CC[C@]2(C)[C@@H]1CC[C@@H]1[C@@]3(C)C/C(=C/c4ccccc4)C(=O)C(C)(C)[C@@H]3CC[C@]12C`: 94.7%; `CCOC(=O)/C(C#N)=C(/CC)OCC`: 113%; `CC(C)(C)OC(=O)CC(S(=O)(=O)c1ccccc1)S(=O)(=O)c1ccccc1`: -23.7% (active). With `COc1ccc(-c2nc(SCC(C)C)nc(N/N=C(/C)c3ccc(OC)c(OC)c3)c2C#N)cc1`, the growth is 91.5%. `O=C(Nc1ccc(Cl)c(Cl)c1)O/N=C\c1c(Cl)ccc([N+](=O)[O-])c1Cl`: the growth was -65% (active).
